HEK293 tox: kills HEK 293 cells. Potency, µM (doses to about 115 µM), without a hit: top-dose activity change, negative = cytotoxicity, most hits filed as inhibitors. HEK 293 viability, ATP luminescence (CellTiter-Glo), 48-72 h. actives 6.6% (n = 94,000); note: % is set by controls: 0 for no effect and ±100 for the full control effect; nearly all actives have a fitted effect of over 60% in size
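Pintool-delivered compounds were incubated with HEK 293 cells (250 cells/well) at 37 degree Celsius for 48 or 72 hr. ATP-dependent luminescence (CellTiter-Glo) then reported remaining viable cells.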
NPR1 antag: blocks ANP-stimulated signaling of human Npr1 receptor; actives 1.6% (n = 76,000); Potency, µM (highest dose often 46.3 µM), inactives show at the top dose activity change, negative = inhibition, usual class: inhibitors; HEK293 hNpr1 GloSensor cGMP, ANP-stimulated luminescence; AID 1347048; calls by dose curve; note: % is set by controls: 0 for no effect and ±100 for the full control effect; nearly all actives have a fitted effect of over 60% in size
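HEK293 cells stably expressing human Npr1 and cGMP GloSensor pGS-40F, loaded 2 h with 2% GloSensor reagent, given compound 30 min at room temperature. Luminescence read before and 20 min after 0.1 nM hNppA.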
FLuc inh-1: inhibitors of firefly (Photinus pyralis) luciferase. P08659. purified P. pyralis luciferase, luminescence, biochemical. Potency, µM (series often up to 115 µM), actives largely listed as inhibitors. actives 2.5% (n = 76,000). AID 1347043; note: % is set by controls: 0 for no effect and ±100 for the full control effect; nearly all actives have a fitted effect of over 65% in size
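Luminescence read by CCD imaging after purified firefly luciferase (10nM final) was added to substrate buffer holding 10uM D-luciferin and 10uM ATP, pH 7.5, pre-dosed with compound.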
GPT2 inh: inhibitors of human GPT2 alanine aminotransferase; Potency, µM (series often up to 57.7 µM), for inactives: top-dose activity change, negative = inhibition, most hits filed as inhibitors; AID 1671188; Recombinant GPT2, coupled pyruvate oxidase/HRP Amplex Red fluorescence; Q8TD30; actives 0.25% (n = 100,000); note: % is set by controls: 0 for no effect and ±100 for the full control effect; nearly all actives have a fitted effect of over 60% in size
Target sequence (Q8TD30 whole entry, looked up): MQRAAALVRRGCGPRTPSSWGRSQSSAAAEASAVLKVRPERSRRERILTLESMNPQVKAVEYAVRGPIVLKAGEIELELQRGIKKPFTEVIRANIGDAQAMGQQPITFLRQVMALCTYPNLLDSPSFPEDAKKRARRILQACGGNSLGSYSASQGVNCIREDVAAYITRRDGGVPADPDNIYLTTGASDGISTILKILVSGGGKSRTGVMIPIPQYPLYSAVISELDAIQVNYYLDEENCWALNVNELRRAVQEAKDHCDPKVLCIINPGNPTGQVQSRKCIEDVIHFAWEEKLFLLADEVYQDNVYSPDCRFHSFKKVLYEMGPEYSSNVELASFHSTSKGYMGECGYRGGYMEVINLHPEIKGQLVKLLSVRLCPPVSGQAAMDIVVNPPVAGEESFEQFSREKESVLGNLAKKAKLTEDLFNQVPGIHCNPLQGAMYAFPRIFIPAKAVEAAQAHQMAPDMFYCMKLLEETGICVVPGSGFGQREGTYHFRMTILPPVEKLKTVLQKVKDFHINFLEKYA
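Fluorescence read-out: pyruvate from GPT2 turnover coupled to pyruvate oxidase, HRP and Amplex Red (0.2mM ThPP, 0.2U/mL PO and HRP, 50uM Amplex final). Substrates 250uM a-KG, 2mM L-alanine; enzyme 10ng/uL; 30 min RT.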
NIH3T3 tox: kills NIH 3T3 cells; NIH 3T3 viability, CellTiter-Glo ATP luminescence, 48-72 h; Potency, µM (series often up to 96.7 µM), inactives show at the highest dose activity change, negative = cytotoxicity, most hits filed as inhibitors; actives 4.3% (n = 94,000); AID 1345082; note: % is set by controls: 0 for no effect and ±100 for the full control effect; nearly all actives have a fitted effect of over 55% in size
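NIH 3T3 cells at 400 cells/well received 23 nL of compound by pintool and were incubated 48 or 72 h at 37 °C. Viability was read as ATP-coupled CellTiter-Glo luminescence.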
FLuc SDR no ATP: firefly luciferase binding stabilization, ATP absent. Purified FLuc-C-HiBiT, Nano-Glo HiBiT luminescence, no ATP. actives 7.8% (n = 1,300). shares compounds with FLuc inh-1. Potency, µM (titrated, usually from 32.7 µM), without a hit: at the highest dose activation (signal gain), usual class: activators; note: nearly all actives have a fitted effect of over 55% in size
FLuc SDR ATP: firefly luciferase binding stabilization, ATP added. purified FLuc-C-HiBiT + ATP, HiBiT complementation luminescence. AID 1963319. Potency, µM (doses to about 32.7 µM), for inactives: top-dose activation (gain of signal), actives largely listed as activators. actives 8.7% (n = 1,300). shares compounds with FLuc inh-1;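 note: signal reports ligand binding via conformational change of the enzyme rather than luciferase catalysis; % of control where 0% means no effect; nearly all actives have a fitted effect of over 55% in size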
FLuc inh-2: firefly luciferase enzyme inhibition; shares compounds with FLuc inh-1; purified FLuc-C-HiBiT enzyme, luciferin luminescence; Potency, µM (top dose mostly 32.7 µM), inactives show at the highest dose activity change, negative = inhibition, hits mostly inhibitors; actives 42% (n = 1,300); note: % is set by controls: 0 for no effect and ±100 for the full control effect; nearly all actives have a fitted effect of over 70% in size
* = called active by the depositor; i = inactive; ? = inconclusive; . = no result given; [ ] = remark or other dose. Only some compounds are listed: those with a hit (about 10% of all), similar ones and a draw of the others. Unless noted, calls come from the whole dose curve; as a rule, active = well fitted curve in the direction sought with a large enough effect; inconclusive = small, poorly fitted or top-dose-only effect, or another doubt; inactive = no such curve, though single readings can be large; an effect the other way counts as inactive or inconclusive. Potency is the fitted concentration of half-maximal effect.

SMILES | HEK293 tox | NPR1 antag | FLuc inh-1 | GPT2 inh | NIH3T3 tox | FLuc SDR no ATP | FLuc SDR ATP | FLuc inh-2
COc1ccc(C(=O)N2CCCC(C(=O)N3CCC4(CC3)CC(=O)Nc3ccccc3O4)C2)cc1 (stereo unspecified) | ? | . | . | i | -31% | . | . | .
O=C(NCc1ccc(F)cc1)N1CC(Oc2ccc(-c3nc(-c4ccccc4)no3)cc2)C1 | ? | 0.63µM* | 2.2µM* | i | -19% | 16% | 14% | 0%
Cc1ccc(-c2noc(-c3ccccc3Br)n2)cc1 | . | . | . | . | . | ? | ? | 1.6µM*
CCc1nc2c(c(-c3ccc(O)cc3)n1)CCN(C(=O)c1ccccc1C)CC2 | -6% | . | . | i | -28% | . | . | .
CN1CCCCCCN(C(=O)Nc2ccc3c(c2)OCCO3)CCC1=O | -1% | -29% | 4.5µM* | 0% | -11% | 29% | ? | 9.9µM*
COc1ccc(-c2cnc(Nc3ccccc3)c3c2CCO3)cn1 | ? | ? | 3.5µM* | i | ? | 19%[49.3 µM] | 12%[49.3 µM] | ?
COc1ccc(NC(=O)Nc2ccc(C)n(CC(=O)O)c2=O)cc1 | 12% | -4% | 4µM* | i | i | 11µM* | ? | 9.9µM*
O=C(O)c1cccc2c1CCN2C(=O)c1ccccc1 | -26% | -28% | 2.5µM* | i | -7% | 15% | ? | 3.9µM*
COc1ccccc1-c1cccc(CN2CCC(NC(=O)c3ccccn3)CC2)c1 | ? | . | . | i | ? | . | . | .
N#C/C(=C\c1ccc(-c2cc(Cl)ccc2Cl)o1)C(=O)Nc1ccccc1C(=O)O | . | . | . | . | . | 4% | 4% | ?
CN(C)c1ccc(-c2nc(C3CCOC3)no2)cc1 (stereo unspecified) | ? | ? | 4µM* | -7% | -33% | 24% | ? | ?
COCCN1CCOc2nc(-c3cccc(N(C)C)c3)ncc2C1=O | . | . | . | . | . | 28%[49.3 µM] | ? | ?
O=C(c1ccoc1)N1CCC(n2cc(-c3nc(-c4ccccc4)no3)nn2)CC1 | ? | -23% | ? | 1% | ? | . | . | .
COCCN1CCNc2cc(NCc3ccccc3)ncc2C1 | ? | 1%[70.6 µM] | i | i | ? | . | . | .
CC1(CCCCN2CCOCC2)COc2ccc(C(=O)NCc3ccccc3)cc2N1 (stereo unspecified) | ? | 1%[70.6 µM] | i | -22%[88.5 µM] | -22%[138 µM] | . | . | .
O=C(COc1ccccc1[N+](=O)[O-])Nc1cccc(-c2nc3ccccc3s2)c1 | . | . | . | . | . | 12% | 10% | -14%
CCOP(=O)(Cc1ccc(-c2nc3ccccc3s2)cc1)OCC | . | . | . | . | . | 17% | 15% | ?
COc1ccc(Sc2ccc(NC(=O)c3ccccc3Cl)cc2C#N)cc1 | . | . | . | 0% | . | . | . | .
COCC(=O)N1CCc2nc(C)nc(-c3ccc(OC)cc3)c2C1 | -23%[172 µM] | 2%[70.6 µM] | i | i | -29%[138 µM] | 10%[49.3 µM] | 8%[49.3 µM] | -5%[49.3 µM]
CC(C)(C)C(=O)Nc1ccc(-c2nc3ccccc3s2)cc1 | . | . | . | . | . | 0.078µM* | 0.044µM* | 0.02µM*
Cc1oc2c(c1C(=O)NC1CCCC1)CN(Cc1ccc(F)cc1)CC2 | ? | -19% | i | i | -34% | . | . | .
COc1cccc(-c2nnnn2[C@H]2CO[C@H]3[C@@H]2OC[C@@H]3NC(=O)c2ccccc2C(=O)O)c1 | -1% | 4% | i | -29% | -7% | . | . | .
O=C1CCN(S(=O)(=O)c2ccccc2)CCCN(C(=O)CCCc2ccccc2)CCN1 | i | 3% | i | i | ? | . | . | .
CC(C)NC(=O)C1CCCN1c1nccc(Nc2ccccc2F)n1 (stereo unspecified) | ? | . | . | i | -17%[138 µM] | . | . | .
CCc1ccc(CNC(=O)c2ccc3c(c2)N(CC)C2CCCCCN2C3=O)cc1 (stereo unspecified) | ? | -8% | i | -4% | ? | . | . | .
SMILES | HEK293 tox | NPR1 antag | FLuc inh-1 | GPT2 inh | NIH3T3 tox | FLuc SDR no ATP | FLuc SDR ATP | FLuc inh-2
CCc1ccc(NC(=O)c2cc3ccccn3n2)cc1 | . | . | . | . | . | ? | ? | 1.8µM*
O=C(NCc1cccc(Cl)c1)C1CCCN(c2nn3cc(-c4ccc(F)cc4)nc3s2)C1 (stereo unspecified) | . | . | . | . | . | 21% | ? | ?
O=C1c2cnc(-c3cc4ccccc4o3)nc2OCCN1Cc1ccccc1 | ? | 8.9µM* | 0.1µM* | -3%[88.5 µM] | ? | ? | ? | 1.6µM*
CC(=O)Oc1c(-c2ccc(NC(=O)c3ccccc3)cc2)c(-c2cccc(F)c2)nn1-c1ccccc1 | -19% | -7% | i | ? | -22% | . | . | .
CC1(CNc2ccccc2)COc2ccc(C(=O)N3CC[S+](=O)([O-])CC3)cc2N1 (stereo unspecified) | -28%[172 µM] | -5%[70.6 µM] | i | 2%[88.5 µM] | ? | . | . | .
CCS(=O)(=O)N1CCC(N2CCCC(C(=O)NCCc3ccccc3)C2)CC1 (stereo unspecified) | -23% | 0% | i | 3% | -2% | . | . | .
CCn1ncc(NC(=O)Cn2ncc3cc(-c4ccc(C)cc4F)ccc32)n1 | -54% | ? | 14µM* | ? | -65% | 20% | 13% | ?
